Several values for one entry are separate records, joined by “and”; a condition that tells them apart may be missing. Equal entries are not always repeated. This is part of a sample that, as a whole, favours compounds with a hit. Of some 79,000 tested, about 15% had one in any assay. Some compounds were tested as several samples or in several runs, with calls that do not always agree. Activity calls are given as the source filed them. Rule as the data show it: active = growth inhibition above about 70%; inactive = the rest.
Tests used:
[1] = NCI Yeast Anticancer Drug Screen. Data for the rad50 strain (AID 155);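 also: 0% = growth of vehicle-only cultures of the same strain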; details: S. cerevisiae rad50 strain growth inhibition; at 50.0 µM; stronger effect = higher value
Procedure, shortened: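 Cells are treated with compound, grown, and their growth is then scored against vehicle-only cultures of the same repair-deficient yeast strain.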

[2] = NCI Yeast Anticancer Drug Screen. Data for the mec2-1 strain (AID 157); details: S. cerevisiae mec2-1 strain, at 50.0 µM, stronger effect = higher value
Procedure, shortened: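 Compounds were applied to mec2-1 yeast cells. Their growth was then compared with that of vehicle-treated cultures to give growth inhibition.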

[3] = NCI Yeast Anticancer Drug Screen. Data for the sgs1 mgt1 strain (AID 161);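 also: 0% = growth of cultures given vehicle only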; details: S. cerevisiae sgs1 mgt1 strain, at 50.0 µM, stronger effect = higher value
Procedure, shortened: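 Growth of a repair-deficient yeast mutant was monitored after compound treatment and expressed as inhibition relative to vehicle-treated cultures.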

[4] = NCI Yeast Anticancer Drug Screen. Data for the cln2 rad14 strain (AID 165);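 also: 0% = growth equal to vehicle treated cultures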; details: S. cerevisiae cln2 rad14 strain, at 50.0 µM, stronger effect = higher value
Procedure, shortened: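 Strain: cln2 rad14 yeast, altered in cell cycle control and DNA damage repair. Read-out: growth inhibition vs vehicle.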

[5] = NCI Yeast Anticancer Drug Screen. Data for the bub3 strain (AID 167); details: S. cerevisiae bub3 mutant strain, at 50.0 µM, stronger effect = higher value
Procedure, shortened: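 Part of a panel of yeast mutants defective in DNA damage repair or cell cycle regulation. Each strain is grown with compound, and inhibition is calculated relative to solvent-treated cultures.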

[6] = NCI Yeast Anticancer Drug Screen. Data for the mlh1 rad18 strain (AID 175); details: S. cerevisiae mlh1 rad18 strain growth inhibition; at 50.0 µM; stronger effect = higher value
Procedure, shortened: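 A repair-deficient yeast strain is exposed to test compound, and growth is scored relative to vehicle-treated controls.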

Compound	growth inhibition [1]	growth inhibition [2]	growth inhibition [3]	growth inhibition [4]	growth inhibition [5]	growth inhibition [6]
c1ccc([C@H]2N[C@@H]2c2ccccn2)cc1	22.6% (inactive)	32.5% (inactive)	32.5% (inactive)	-4.35% (inactive)	19.5% (inactive)	13.2% (inactive)
C[CH2][Sn](/[CH]=C/C=C/OC)([CH2]C)[CH2]C	36.5% (inactive)	47% (inactive)	66.2% (inactive)	16.8% (inactive)	83.4% (active)	89.7% (active)
CCN1C2CCC1CC(=O)C2	0.95% (inactive)	5.9% (inactive)	-5.7% (inactive)	-11.9% (inactive)	-14.2% (inactive)	7.85% (inactive)
O=S(=O)(F)c1cc(Cl)c(S)cc1Cl	7.75% (inactive)	-1.85% (inactive)	4.2% (inactive)	16.1% (inactive)	-1.55% (inactive)	-2.45% (inactive)
CCC[CH2][Sn]1([CH2]CCC)[O]C(=O)c2ccc(N)cc2[O]1	87.3% (active)	92.5% (active)	89.5% (active)	89.4% (active)	89.1% (active)	89.8% (active)
C[C@]12CC[C@H](O)C[C@H]1CC[C@@H]1[C@@H]2CC[C@]2(C)[C@@H](C3=CC(=O)OC3)[C@@H](O)C[C@]12O	-6.05% (inactive)	-15.8% (inactive)	2.35% (inactive)	-16.8% (inactive)	-0.15% (inactive)	8.1% (inactive)
O=C(O)CC(=O)O.[Co+2].[NH-]CC(=O)O.[NH-]CC(=O)O	15.4% (inactive)	-6.65% (inactive)	10.2% (inactive)	0.8% (inactive)	-0.9% (inactive)	-15.9% (inactive)
O=C(O)c1ccccc1S	7.1% (inactive) and 0.05% (inactive)	-7.6% (inactive) and -15.2% (inactive)	9.95% (inactive) and -8.35% (inactive)	18.9% (inactive) and -22.2% (inactive)	-1.75% (inactive) and 5.25% (inactive)	2.75% (inactive) and 11.5% (inactive)
N#CC(C#N)=Cc1ccccc1F	15.5% (inactive)	7.1% (inactive)	12.2% (inactive)	15.2% (inactive)	10.6% (inactive)	12.7% (inactive)
CC[CH2][Sn]([CH2]CC)[CH2]CC.CC[CH2][Sn]([CH2]CC)[CH2]CC	99.2% (active)	99.5% (active)	99.5% (active)	99.5% (active)	98.6% (active)	99.4% (active)
C1CCN2CC3CCCN4CCCC(C2C1)C34 (configuration not stated)	5.5% (inactive) and 7.1% (inactive)	-21.9% (inactive) and -1.05% (inactive)	7.3% (inactive) and -16.1% (inactive)	-0.35% (inactive) and -0.5% (inactive)	-11.9% (inactive) and -6.6% (inactive)	-96.5% (inactive) and -85.2% (inactive)
C=C(C)C1C2CC3(C)C4(CO4)C4OC4C3(O)C1C(=O)O2 (configuration not stated)	13.3% (inactive)	-16.4% (inactive)	14.8% (inactive)	4.2% (inactive)	5.35% (inactive)	-47.2% (inactive)
O=C1C(=O)c2ccccc2C(O)=C1CN(CCCl)CCCl	31.6% (inactive)	17.9% (inactive)	27.2% (inactive)	-21.9% (inactive)	30.8% (inactive)	29.8% (inactive)
CC(=O)C(C(C)=O)C(=O)c1ccc([N+](=O)[O-])cc1.[Cr]	-23.5% (inactive)	9.5% (inactive)	6.3% (inactive)	-55.5% (inactive)	28.5% (inactive)	23.2% (inactive)
Cc1cccc(C=NCCOCCOCCN=Cc2cccc(C)c2O)c1O.[Ni]	-8.3% (inactive)	2.65% (inactive)	-13.6% (inactive)	1.25% (inactive)	-19.6% (inactive)	-14.2% (inactive)
CNC(=O)Oc1ccccc1N	-2.8% (inactive)	-1.15% (inactive)	-5.05% (inactive)	3.7% (inactive)	-25.2% (inactive)	-5.2% (inactive)
CC[n+]1c(/C=C/c2ccc(N(CCCl)CCCl)cc2)ccc2cc(NC(=O)/C=C/c3ccccc3)ccc21	82.1% (active)	86.5% (active)	87.7% (active)	85.5% (active)	86.5% (active)	82% (active)
CC[n+]1cccc2ccccc21	-0.45% (inactive) and 56.5% (inactive)	-6.7% (inactive) and 60.2% (inactive)	-6.7% (inactive) and 73.5% (active)	-11.2% (inactive) and 5.65% (inactive)	-4.9% (inactive) and 20.5% (inactive)	-25.2% (inactive) and 66.7% (inactive)
Cc1coc2c1CCC(C)C2 (configuration not stated)	-6.65% (inactive)	-24.8% (inactive)	-5.5% (inactive)	1.55% (inactive)	1.65% (inactive)	-5.9% (inactive)

Compound	growth inhibition [1]	growth inhibition [2]	growth inhibition [3]	growth inhibition [4]	growth inhibition [5]	growth inhibition [6]
CCOP(=O)(OCC)C(C)(CC)/N=C(\N)NC#N (configuration not stated)	-4.8% (inactive)	-36.9% (inactive)	-8.85% (inactive)	12% (inactive)	15% (inactive)	-18.1% (inactive)
CC(N)C(=O)O (configuration not stated)	17.9% (inactive) and -7.45% (inactive)	-43.1% (inactive) and -5.4% (inactive)	8.7% (inactive) and -25.4% (inactive)	5.8% (inactive) and 12.2% (inactive)	7.65% (inactive) and -26.8% (inactive)	8.2% (inactive) and -9.2% (inactive)
CC1(C)N=C(c2ccccc2)C2(c3ccccc3)N1C2(C)C (configuration not stated)	-1.8% (inactive)	11.3% (inactive)	16.8% (inactive)	-0.3% (inactive)	5.6% (inactive)	-18.1% (inactive)
CC(=O)c1ccc([As](=O)(O)O)cc1	-10.3% (inactive)	-20.4% (inactive)	-13.4% (inactive)	-21.4% (inactive)	-29.1% (inactive)	-30.8% (inactive)
COc1cc2c(cc1OC)[N+]1(C)CCC3OCCC4C[N+]5(C)CCC26C5CC4C3C61 (configuration not stated)	6.15% (inactive)	3.45% (inactive)	2.75% (inactive)	-6% (inactive)	-6.6% (inactive)	-13.3% (inactive)
Cn1cccc1-c1cccnc1	-23.8% (inactive) and -4.7% (inactive)	-34.6% (inactive) and -4.95% (inactive)	-4.8% (inactive) and -7.45% (inactive)	10.7% (inactive) and 0.7% (inactive)	-19.3% (inactive) and 0.05% (inactive)	-12.7% (inactive) and -9.15% (inactive)
COc1ccc(C=O)cc1	41.5% (inactive)	-10.2% (inactive)	-7.5% (inactive)	-21.2% (inactive)	0.8% (inactive)	21.5% (inactive)
O=C1/C(=C\c2ccccc2)N2CCC1CC2	4.2% (inactive)	-18.1% (inactive)	-1.65% (inactive)	-70.6% (inactive)	-18.1% (inactive)	-20.6% (inactive)
Oc1ccc2ccccc2c1N=Nc1ccccc1	-10.8% (inactive) and 10.3% (inactive)	-6.5% (inactive) and -18.8% (inactive)	-12.6% (inactive) and -7.95% (inactive)	-21.9% (inactive) and -9.7% (inactive)	0.9% (inactive) and -18.4% (inactive)	3.1% (inactive) and 2.3% (inactive)
O=P(O)(O)c1ccccc1.[Zn+2]	13.9% (inactive)	16.4% (inactive)	-0.45% (inactive)	-14% (inactive)	18.1% (inactive)	24.2% (inactive)
C1CN1[PH+](N1CC1)N1CC1.[C-]#[O+].[C-]#[O+].[C-]#[O+].[C-]#[O+].[C-]#[O+].[Cr]	-5.55% (inactive)	-4.65% (inactive)	-0.75% (inactive)	-11.8% (inactive)	2.4% (inactive)	-17.3% (inactive)
CC(C)(C)c1ccc(OP(=O)(Oc2ccccc2)Oc2ccccc2)cc1	15.9% (inactive)	0.05% (inactive)	-8.15% (inactive)	-30.9% (inactive)	24.1% (inactive)	33.9% (inactive)
Cc1ccc(C(=O)C2C(c3ccccc3)N2Cc2ccccc2)cc1 (configuration not stated)	13.8% (inactive)	7.85% (inactive)	35.4% (inactive)	-10.3% (inactive)	30.6% (inactive)	14.7% (inactive)
CC[C@@]1(O)C(=O)OCc2c1c(Cl)c1n(c2=O)Cc2cc3ccccc3nc2-1	-21.1% (inactive)	-23.9% (inactive)	-5.85% (inactive)	17.7% (inactive)	-28.5% (inactive)	-70% (inactive)
CCC1(c2ccccc2)C(=O)N(CCCl)C(=O)N(CCCl)C1=O	27.7% (inactive)	15.8% (inactive)	4.35% (inactive)	-21.7% (inactive)	12.2% (inactive)	17.4% (inactive)
O=[N+]([O-])NC1=NCCN1CCO	-8.85% (inactive)	-3.95% (inactive)	-2.15% (inactive)	-16.6% (inactive)	-26.1% (inactive)	-18.9% (inactive)
O=C(/C=C/c1ccccc1)Nc1ccc(Cl)cc1C(=O)c1ccccc1	-2.6% (inactive)	14.8% (inactive)	7.6% (inactive)	-6.6% (inactive)	40.4% (inactive)	20.4% (inactive)
COc1ccc2c3c1OC1C(Oc4nnnn4-c4ccccc4)C=CC4C(C2)N(C)CCC341 (configuration not stated)	39.2% (inactive)	5.55% (inactive)	13.5% (inactive)	21.6% (inactive)	-5.75% (inactive)	12.5% (inactive)
